According to PubChem BioAssay (NCATS):
Activity calls are given as the source filed them. How the calls were made is not given here.

Key:
[1] = Immunotoxin (HA22) sensitization/mitigation study. Vehicle arm (PBS) (AID 1159510)
[2] = Immunotoxin (SS1P) sensitization/mitigation study. Vehicle arm (DMEM) (AID 1159513)
Potency means the concentration at half of the fitted maximal effect.

Cn1c(=O)n(-c2ccc(C(C)(C)C#N)cc2)c2c3cc(-c4cnc5ccccc5c4)ccc3ncc21
Potency [1]: 3.72 µM (active) | Potency [2]: 0.0332 µM (active)

CC1(O)CC(c2nc(-c3ccc4ccc(-c5ccccc5)nc4c3)c3c(N)nccn23)C1 (stereo not drawn)
Potency [1]: 29.6 µM (active) | Potency [2]: 18.7 µM (active)

CCOc1ccn(-c2ccc(F)cc2)c(=O)c1C(=O)Nc1ccc(Oc2ccnc(N)c2Cl)c(F)c1
Potency [1]: 18.7 µM (active) | Potency [2]: 23.5 µM (active)

COc1ccccc1-c1cccc(-c2c(O)c3cc(C#N)c(Cl)cc3[nH]c2=O)c1
Potency [1]: inactive | Potency [2]: inactive

OCCC#Cc1nc(-c2ccc(F)cc2)c(-c2ccncc2)n1CCCc1ccccc1
Potency [1]: 23.5 µM (active) | Potency [2]: 18.7 µM (active)

C[C@]1(CO)CN(c2cc(C(=O)Nc3ccc4c(c3)-c3c(c(C(N)=O)nn3-c3ccc(F)cc3)CC4)c(Cl)cn2)C[C@@]1(C)CO
Potency [1]: 3.32 µM (active) | Potency [2]: 16.6 µM (active)

CC(C)Oc1cc(Nc2nc(N[C@@H](C)c3ccc(F)cn3)ncc2Cl)[nH]n1
Potency [1]: 20.9 µM (active) | Potency [2]: 20.9 µM (active)

COc1cc2ncnc(-n3nc(-c4ccccn4)nc3N)c2cc1OC
Potency [1]: 3.72 µM (active) | Potency [2]: 4.18 µM (active)

NC(=O)Nc1cc(-c2cccc(F)c2)sc1C(=O)N[C@H]1CCCNC1
Potency [1]: 0.105 µM (active) | Potency [2]: 0.59 µM (active)
